Measured values from the supplement of paper PMC7411640.
Where a name gives a salt, the structure may show the parent alone.

Test system: MDA-MB-468
Experiment: phospho-S6 immunofluorescence (DAPI-normalised), per-plate z-score; higher = higher phospho-S6 signal (less pathway suppression)
Settings: co-treatment: vehicle; 24 h
Description: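 GPCR-targeted compound library (MedChemExpress HY-L006) tested on MDA-MB-468 PTEN-null TNBC cells in 384-well plates at 0.1, 1 or 10 uM, combined with vehicle, GDC0941 450 nM or lapatinib 1 uM, for 24 h. Phospho-S6 (S240/244) immunofluorescence normalised to DAPI and expressed as a per-plate z-score; values are the mean of biological triplicates.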

Structure (SMILES)	phospho-S6 immunofluorescence (z-score)
CCN(CCCc1ccccc1)CCCc1ccccc1 [Alverine (citrate)] (compound 10 µM)	0.02
N#Cc1cc(NC(=O)C(=O)O)c(Cl)c(NC(=O)C(=O)O)c1 [Lodoxamide] (compound 10 µM)	0.66
CCCN(CCc1cccs1)C1CCc2c(O)cccc2C1 (racemic) [rac-Rotigotine (Hydrochloride)] (compound 10 µM)	-0.11
OC(CCN1CCCCC1)(c1ccccc1)C1CCCCC1 (centres undefined) [Trihexyphenidyl (hydrochloride)] (compound 10 µM)	0.56
C[C@@H](NCCCc1cccc(C(F)(F)F)c1)c1cccc2ccccc12 [Cinacalcet (hydrochloride)] (compound 10 µM)	-9.18
CC(C[N+](C)(C)C)OC(N)=O (centres undefined) [Bethanechol (chloride)] (compound 10 µM)	0.6
COCCc1ccc(OCC(O)CNC(C)C)cc1 (centres undefined) [Metoprolol (Succinate)] (compound 10 µM)	1.15
c1ccc2c(c1)OCC(CN1CCCCC1)O2 (centres undefined) [Piperoxan (hydrochloride)] (compound 10 µM)	0.8
c1cc(CN2CCCNCCNCCCNCC2)ccc1CN1CCCNCCNCCCNCC1 [Plerixafor] (compound 10 µM)	0.2
C[C@@H](O[C@H]1OCCN(Cc2nn(P(=O)(O)O)c(=O)[nH]2)[C@H]1c1ccc(F)cc1)c1cc(C(F)(F)F)cc(C(F)(F)F)c1 [Fosaprepitant (dimeglumine)] (compound 10 µM)	0.39
CCc1nc2c(C)nc(C)cc2n1-c1ccc(CCNC(=O)NS(=O)(=O)c2ccc(C)cc2)cc1 [Grapiprant] (compound 10 µM)	-0.51
COc1cc2nc(N3CCN(C(=O)C4CCCO4)CC3)nc(N)c2cc1OC (centres undefined) [Terazosin (hydrochloride dihydrate)] (compound 10 µM)	0.87
NC(N)=Nc1nc(CSCCN/C=N/S(=O)(=O)c2ccc(Br)cc2)cs1 [Ebrotidine] (compound 10 µM)	-1.7
Cc1nn(C)c2c1C(c1ccc(C(F)(F)F)cc1)C(C#N)=C(N)O2 (centres undefined) (compound 10 µM)	2.57
O=C1O[C@]2(CC[C@H](C(=O)Nc3ccn(-c4ccccc4F)n3)CC2)c2cnccc21 (compound 10 µM)	0.3
Cc1noc(-c2ccc(-c3ccc(CC(=O)O)cc3)cc2)c1NC(=O)O[C@H](C)c1ccccc1 (compound 10 µM)	0.63
Cc1nc2n(c(=O)c1CCN1CCC(c3noc4cc(F)ccc34)CC1)CCCC2O (centres undefined) [Paliperidone] (compound 10 µM)	0.5
COc1nc(C)nc(Cl)c1NC1=NCCN1 [Moxonidine] (compound 10 µM)	0.7
CN(C)CCC=C1c2ccccc2C=Cc2ccccc21 [Cyclobenzaprine (hydrochloride)] (compound 10 µM)	-0.18
COCc1nnc(N2CC(Oc3ccc(F)cc3Cl)C2)n1-c1ccc(OC)nc1 (compound 10 µM)	-0.61
C/C(=N\NC(=O)C(NC(=O)c1ccccc1)c1n[nH]c(=O)c2ccccc12)c1cccc(Br)c1 (centres undefined) (compound 10 µM)	0.95
C[C@H](NC(=O)CNC(=O)c1cccc(Cl)c1)c1ccccc1 (compound 10 µM)	0.46
CN1CCC(=C2c3ccccc3CCc3sccc32)CC1 [Pizotifen] (compound 10 µM)	-0.19
CNC(=C[N+](=O)[O-])NCCSCc1ccc(CN(C)C)o1 [Ranitidine (hydrochloride)] (compound 10 µM)	0.29
COC(=O)[C@H]1[C@H]2C[C@H]3c4[nH]c5ccccc5c4CCN3C[C@H]2CC[C@@H]1O [Rauwolscine (hydrochloride)] (compound 10 µM)	-0.22
Cc1nc(C(=O)N2CCC[C@H]2Cc2nnc(-c3ccccc3)o2)c(-c2ccccc2F)s1 (compound 10 µM)	0.17
C[C@H](Cc1cc2c(c(C(N)=O)c1)N(CCCO)CC2)NCCOc1ccccc1OCC(F)(F)F [Silodosin] (compound 10 µM)	0.57
CCOC(=O)N1CCC(=C2c3ccc(Cl)cc3CCc3cccnc32)CC1 [Loratadine] (compound 10 µM)	-1.25
CC(COc1ccccc1)N(CCCl)Cc1ccccc1 (centres undefined) [Phenoxybenzamine (hydrochloride)] (compound 10 µM)	0.39
